The target of one experiment is SLC20A1. The experiment can be described thus: pooled miR-30 sensor sort-seq; sequence = guide strand. As to conditions: shRNA.
In turn, TTCAATATCACCAACAGACAAC displayed a sensor-assay potency score (higher = more potent) of -1.

Take TAGCACAAGTAACACTTCCCTC: the sensor-assay potency score (higher = more potent) is -0.562.

In turn, TTCTCGTTCAATTTTTCTCTTC showed a sensor-assay potency score (higher = more potent) of -0.376.

TAGGCAACTGCACTGCACCATT: the sensor-assay potency score (higher = more potent) was -0.846.

TTTTCTGTCACCTAGACCCATC came in with a sensor-assay potency score (higher = more potent) of -0.857.

Sequence TTGACTGAACTGGACAAGGTTC had a sensor-assay potency score (higher = more potent) of -0.668.

Sequence TAACAGTCAATAAACTGCTTGC registered a sensor-assay potency score (higher = more potent) of 0.0584.

In the case of TAGCTCTTTGTACAGGCCGGAA, the sensor-assay potency score (higher = more potent) was -1.38.

For another experiment, the target named is SLC22A17. The experiment is described as above. As to conditions: shRNA.
On to TCTGTCTGCGGGGTAACCCAGG, for which the sensor-assay potency score (higher = more potent) was -1.27.

TAACCCAGGAACAGGTAGCCGG came in with a sensor-assay potency score (higher = more potent) of -1.09.

AAGGTCAGCAGCACAATCCCGC gave a sensor-assay potency score (higher = more potent) of -0.694.

Regarding TGCTCCAGGATCACCTGCCAGC, the sensor-assay potency score (higher = more potent) was -1.29.

TCACTATCAGCCACCGTGCGGA gave a sensor-assay potency score (higher = more potent) of -0.275.

Consider TTCACTATCAGCCACCGTGCGG, for which the sensor-assay potency score (higher = more potent) is -0.928.

ATTATAGTCCCAATCCTTGAGG gave a sensor-assay potency score (higher = more potent) of -1.04.

As for TATTGAAACAGAATGATAGAGC, the sensor-assay potency score (higher = more potent) is -0.514.

As to TAGACACCCAGGTCAACACCGG, the sensor-assay potency score (higher = more potent) was -0.269.

TCCGGCAGCAGCATAATGCTGA yielded a sensor-assay potency score (higher = more potent) of -0.933.

For the sequence TGAAACAGAATGATAGAGCAAG, the sensor-assay potency score (higher = more potent) was -0.0667.

For the next experiment, the target named is SLC22A1. The description is as above. The conditions noted are these: shRNA.
TTTCGGTGACATCCTCTTCGAG gave a sensor-assay potency score (higher = more potent) of -1.03.

TTTTGTGATAACAGCCACCGAG came in with a sensor-assay potency score (higher = more potent) of -0.543.

In turn, TTTATTGCTTCAGTGTTTCTTT registered a sensor-assay potency score (higher = more potent) of 0.132.

Regarding TATAGTTCAGCTCCTCCGCAGG, the sensor-assay potency score (higher = more potent) was -0.994.

ATGATTATGATGTTTAACCAGT showed a sensor-assay potency score (higher = more potent) of -1.09.

Turning to TTCTGCAGAGGATAACTCCATC, the sensor-assay potency score (higher = more potent) was -0.998.

TGATAGAGCACAGAGTCCGTGA gave a sensor-assay potency score (higher = more potent) of -0.157.

Consider TGGTACATGATCGCCACCGTTC, for which the sensor-assay potency score (higher = more potent) was -1.08.

The sequence TACATGATCGCCACCGTTCTTC had a sensor-assay potency score (higher = more potent) of -0.241.

TATCTTTATTGCTTCAGTGTTT displayed a sensor-assay potency score (higher = more potent) of -0.476.

Sequence TTTGTGATAACAGCCACCGAGG showed a sensor-assay potency score (higher = more potent) of -0.671.

With TTCGGTGACATCCTCTTCGAGG, the sensor-assay potency score (higher = more potent) is 0.00261.

The target of the next experiment is SLC22A7. The description is as above. As to conditions: shRNA.
As for TACAACTCTGAAGTGAACAGGT, the sensor-assay potency score (higher = more potent) stood at 0.517.

The sequence TTTATTTACAGAATCCTCCCCA gave a sensor-assay potency score (higher = more potent) of 0.685.

In turn, ATGGCAAACATTACATAGCTGA returned a sensor-assay potency score (higher = more potent) of -0.95.

Turning to TTACATAGCTGACGGAGGCTGC, the sensor-assay potency score (higher = more potent) was -0.245.

On to TCGGAGGACACTAGCAGTCTAG, for which the sensor-assay potency score (higher = more potent) was -0.985.

For TAGGGTACAACTCTGAAGTGAA, the sensor-assay potency score (higher = more potent) came to 0.4.

Regarding TAATAGGAGAAGTTCACTCCGA, the sensor-assay potency score (higher = more potent) was found to be 0.0839.

Regarding TTATTTACAGAATCCTCCCCAA, the sensor-assay potency score (higher = more potent) is -0.0957.

TTCTGAGTGGTCGTACTCCCAG: the sensor-assay potency score (higher = more potent) is -1.56.

For the origin of these results see the OligoGym collection.
Further: reference of the scale not given here.
